# Assay results from PubChem BioAssay (NCI).
# This is part of a sample that, as a whole, favours compounds with a hit. Of some 79,000 tested, about 15% had one in any assay. A number with no mark means an inactive call. Calls of active or inactive are those of the source. No stated cut-off is given here; in the data, active means growth inhibition above about 70%; inactive means the rest.
# Experiments:
# [1] = NCI Yeast Anticancer Drug Screen. Data for the rad52 strain (AID 147);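 further: 0% = growth of vehicle-treated control cultures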; settings: S. cerevisiae rad52 mutant growth inhibition, active compounds read high
# How it was run: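 Screen used a yeast mutant impaired in DNA repair. After compound exposure, growth was measured. Values reflect inhibition compared with vehicle-treated cells.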
# [2] = NCI Yeast Anticancer Drug Screen. Data for the wt1 strain (AID 149);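 further: 0% = growth of vehicle-treated wt1 cultures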; settings: S. cerevisiae wt1 strain (SPY 50644) growth inhibition, active compounds read high
# How it was run: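 Compounds are added to wt1 yeast cultures. Growth is then measured. Inhibition is expressed relative to vehicle-treated controls.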
# [3] = NCI Yeast Anticancer Drug Screen. Data for the rad50EPP+ strain (AID 151);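 further: 0% = growth of vehicle-treated control cultures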; settings: S. cerevisiae rad50 mutant strain, active compounds read high
# How it was run: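 Exposing the rad50EPP+ strain to each compound, growth was compared with vehicle-only cultures to give inhibition.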
# [4] = NCI Yeast Anticancer Drug Screen. Data for the mgt1 strain (AID 153); settings: S. cerevisiae mgt1 mutant growth inhibition, active compounds read high
# How it was run: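 Genetically defined yeast (mgt1) treated with compound; inhibition of growth expressed against vehicle-treated controls.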
# [5] = NCI Yeast Anticancer Drug Screen. Data for the rad50 strain (AID 155);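 further: 0% = growth of vehicle-only cultures of the same strain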; settings: S. cerevisiae rad50 strain growth inhibition, active compounds read high
# How it was run: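 Inhibition values express reduced yeast growth in compound-treated cultures relative to vehicle-treated controls.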
# [6] = NCI Yeast Anticancer Drug Screen. Data for the mec2-1 strain (AID 157); settings: S. cerevisiae mec2-1 strain, active compounds read high
# How it was run: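 Readout is yeast growth inhibition, normalised to vehicle-treated controls, in the mec2-1 strain exposed to compound.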
# [7] = NCI Yeast Anticancer Drug Screen. Data for the rad14 strain (AID 159);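 further: 0% = growth of vehicle-treated control cultures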; settings: S. cerevisiae rad14 strain growth inhibition, active compounds read high
# How it was run: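 A mutant yeast strain defective in DNA damage repair is treated with compound; inhibition of its growth is scored against untreated, vehicle-exposed cultures.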
# [8] = NCI Yeast Anticancer Drug Screen. Data for the sgs1 mgt1 strain (AID 161);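 further: 0% = growth of cultures given vehicle only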; settings: S. cerevisiae sgs1 mgt1 strain, active compounds read high
# How it was run: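 This yeast growth screen uses a strain with defined DNA-repair lesions; compound-treated growth is compared with vehicle-treated growth.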
# [9] = NCI Yeast Anticancer Drug Screen. Data for the CLN2oe strain (AID 163);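 further: 0% = growth of vehicle-only control cultures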; settings: S. cerevisiae CLN2oe strain, active compounds read high
# How it was run: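 Values reflect how much compound exposure reduced yeast growth, referenced to vehicle-exposed cells. Assay organism is a strain with a defined genetic change affecting cell-cycle control.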
# [10] = NCI Yeast Anticancer Drug Screen. Data for the cln2 rad14 strain (AID 165);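 further: 0% = growth equal to vehicle treated cultures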; settings: S. cerevisiae cln2 rad14 strain, active compounds read high
# How it was run: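 Relative to vehicle controls, growth inhibition of compound-treated cln2 rad14 yeast was recorded.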
# [11] = NCI Yeast Anticancer Drug Screen. Data for the bub3 strain (AID 167); settings: S. cerevisiae bub3 mutant strain, active compounds read high
# How it was run: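 Steps: expose the mutant yeast strain to compound; grow alongside vehicle-treated cultures; measure growth; express inhibition against the vehicle cultures.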
# [12] = NCI Yeast Anticancer Drug Screen. Data for the wt2 strain (AID 169);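 further: 0% = growth of vehicle-treated yeast cultures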; settings: S. cerevisiae wt2 strain growth inhibition, active compounds read high
# How it was run: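 Values express reduction in yeast growth under compound treatment, referenced to vehicle-treated cells.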
# [13] = NCI Yeast Anticancer Drug Screen. Data for the mlh1 strain (AID 171);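 further: 0% = growth of vehicle-treated control cultures of the same strain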; settings: S. cerevisiae mlh1 strain growth inhibition, active compounds read high
# How it was run: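 Steps: expose the defined-mutant yeast strain to compound; expose a parallel culture to vehicle; measure growth; express compound effect as inhibition relative to the vehicle culture.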
# [14] = NCI Yeast Anticancer Drug Screen. Data for the sgs1 strain (AID 173);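 further: 0% = growth of vehicle-only control cultures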; settings: S. cerevisiae sgs1 mutant, active compounds read high
# How it was run: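 Treat defined-mutant yeast with compound; measure growth; calculate inhibition relative to vehicle-treated cells.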
# [15] = NCI Yeast Anticancer Drug Screen. Data for the mlh1 rad18 strain (AID 175); settings: S. cerevisiae mlh1 rad18 strain growth inhibition, active compounds read high
# How it was run: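 Test agents were incubated with a yeast strain of defined genotype (DNA damage repair defect). Inhibition of growth was derived by comparison with vehicle-exposed cultures.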
# [16] = NCI Yeast Anticancer Drug Screen. Data for the rad18 strain (AID 177); settings: S. cerevisiae rad18 mutant growth inhibition, active compounds read high
# How it was run: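 A genetically defined yeast mutant impaired in DNA damage repair was treated with test compounds, then its growth was measured against cultures receiving vehicle alone.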
# [17] = at 5.0 µM (retest, dose inferred, filed as 0.5)
# [18] = at 50.0 µM (retest, dose inferred, filed as 5.0)
smiles,measurement,setting,value
O=[N+]([O-])c1ccc2nc(=S)[nH]n2c1,growth inhibition,[1]; at 1.2 µM,-3%
same,growth inhibition,[1]; at 3.7 µM,-2%
same,growth inhibition,[1]; at 11.0 µM,-2%
same,growth inhibition,[1]; at 33.0 µM,10%
same,growth inhibition,[1]; at 100.0 µM,65%
same,growth inhibition,[2]; at 1.2 µM,-3%
same,growth inhibition,[2]; at 3.7 µM,-2%
same,growth inhibition,[2]; at 11.0 µM,-7%
same,growth inhibition,[2]; at 33.0 µM,-8%
same,growth inhibition,[2]; at 100.0 µM,41%
same,growth inhibition,[3]; at 1.2 µM,0%
same,growth inhibition,[3]; at 3.7 µM,6%
same,growth inhibition,[3]; at 11.0 µM,20%
same,growth inhibition,[3]; at 33.0 µM,46%
same,growth inhibition,[3]; at 100.0 µM,87% (active)
same,growth inhibition,[4]; at 1.2 µM,0%
same,growth inhibition,[4]; at 3.7 µM,-4%
same,growth inhibition,[4]; at 11.0 µM,-4%
same,growth inhibition,[4]; at 33.0 µM,-8%
same,growth inhibition,[4]; at 100.0 µM,1%
same,growth inhibition,[5]; at 1.2 µM,-4%
same,growth inhibition,[5]; at 3.7 µM,-1%
same,growth inhibition,[5]; [17],-130%
same,growth inhibition,[5]; at 11.0 µM,13%
same,growth inhibition,[5]; at 33.0 µM,19%
same,growth inhibition,[5]; [18],94% (active)
same,growth inhibition,[5]; at 50.0 µM,58.6%
same,growth inhibition,[5]; at 100.0 µM,98% (active)
same,growth inhibition,[6]; at 1.2 µM,1%
same,growth inhibition,[6]; at 3.7 µM,-1%
same,growth inhibition,[6]; [17],-42%
same,growth inhibition,[6]; at 11.0 µM,-5%
same,growth inhibition,[6]; at 33.0 µM,0%
same,growth inhibition,[6]; [18],-7%
same,growth inhibition,[6]; at 50.0 µM,24.1%
same,growth inhibition,[6]; at 100.0 µM,34%
same,growth inhibition,[7]; at 1.2 µM,3%
same,growth inhibition,[7]; at 3.7 µM,-1%
same,growth inhibition,[7]; at 11.0 µM,6%
same,growth inhibition,[7]; at 33.0 µM,12%
same,growth inhibition,[7]; at 100.0 µM,59%
same,growth inhibition,[8]; [17],-58%
same,growth inhibition,[8]; [18],22%
same,growth inhibition,[8]; at 50.0 µM,23.9%
same,growth inhibition,[9]; at 1.2 µM,-2%
same,growth inhibition,[9]; at 3.7 µM,-2%
same,growth inhibition,[9]; at 11.0 µM,-4%
same,growth inhibition,[9]; at 33.0 µM,-5%
same,growth inhibition,[9]; at 100.0 µM,36%
same,growth inhibition,[10]; [17],-59%
same,growth inhibition,[10]; [18],2%
same,growth inhibition,[10]; at 50.0 µM,-7.5%
same,growth inhibition,[11]; at 1.2 µM,-9%
same,growth inhibition,[11]; at 3.7 µM,-8%
same,growth inhibition,[11]; [17],-71%
same,growth inhibition,[11]; at 11.0 µM,-5%
same,growth inhibition,[11]; at 33.0 µM,-5%
same,growth inhibition,[11]; [18],76% (active)
same,growth inhibition,[11]; at 50.0 µM,-6.7%
same,growth inhibition,[11]; at 100.0 µM,65%
same,growth inhibition,[12]; at 1.2 µM,-2%
same,growth inhibition,[12]; at 3.7 µM,-1%
same,growth inhibition,[12]; at 11.0 µM,-2%
same,growth inhibition,[12]; at 33.0 µM,-3%
same,growth inhibition,[12]; at 100.0 µM,12%
same,growth inhibition,[13]; at 1.2 µM,7%
same,growth inhibition,[13]; at 3.7 µM,-5%
same,growth inhibition,[13]; at 11.0 µM,-3%
same,growth inhibition,[13]; at 33.0 µM,-2%
same,growth inhibition,[13]; at 100.0 µM,26%
same,growth inhibition,[14]; at 1.2 µM,0%
same,growth inhibition,[14]; at 3.7 µM,-2%
same,growth inhibition,[14]; at 11.0 µM,-5%
same,growth inhibition,[14]; at 33.0 µM,0%
same,growth inhibition,[14]; at 100.0 µM,47%
same,growth inhibition,[15]; [17],-133%
same,growth inhibition,[15]; [18],78% (active)
same,growth inhibition,[15]; at 50.0 µM,46.1%
same,growth inhibition,[16]; at 1.2 µM,-2%
same,growth inhibition,[16]; at 3.7 µM,0%
same,growth inhibition,[16]; at 11.0 µM,2%
same,growth inhibition,[16]; at 33.0 µM,7%
same,growth inhibition,[16]; at 100.0 µM,60%
